In PubChem BioAssay (NCATS):
Values without a mark were called inactive. The call rests on the fitted dose curve; in most records, active means well fitted curve in the direction sought with a large enough effect; inconclusive means small, poorly fitted or top-dose-only effect, or another doubt; inactive means no such curve, though single readings can be large; an effect the other way counts as inactive or inconclusive. Inconclusive results are not listed.

Test: Cellular Toxicity (caspase-3) SK-N-SH (AID 661)
Settings: SK-N-SH caspase-3 activation, qHTS, DMSO as zero, staurosporine as full; series mostly up to 91.7 µM; caspase-3 activation: at the top concentration
Method in brief: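 Cells were seeded and incubated 5 hr at 37 °C, dosed with compound over a concentration range for 16 hr, then given Caspase-Glo 3/7 reagent for 1 hr at room temperature before luminescence reading.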

Compound	caspase-3 activation [%]
Brc1ccccc1-c1ccccc1	27.6
C1=CC2C3C=CC(C3)C2C1 (stereo not drawn)	1.83
CC(C)C(C)(C)C(C)(C)C(C)(C)S	-0.212
Nc1cccc2c(N)cccc12	-0.68
Oc1ccccc1	0.66
CCCC(=O)c1cc(O)c(O)cc1O	-2.95
O=C(c1ccccc1)c1ccccc1	-1.27
O=C(NO)c1ccccc1	-0.255

Test: Cellular Toxicity (caspase-3) H-4-II-E (AID 663);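 further: cells exposed to compound for 16 hr before readout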
Settings: H-4-II-E rat hepatoma; Potency: caspase-3 activation; series mostly up to 92.2 µM; caspase-3 activation: at the top concentration
Method in brief: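 H-4-II-E rat hepatoma, 1500 cells/well, 5 hr settle at 37 °C; compound 16 hr, 37 °C, complete medium; Caspase-Glo 3/7, 20 min RT; luminescence. DMSO = 0%, 100 uM tamoxifen = 100%; Hill-equation AC50.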

Compound	caspase-3 activation [%]
Brc1ccccc1-c1ccccc1	0.554
C1=CC2C3C=CC(C3)C2C1 (stereo not drawn)	0.138
CC(C)C(C)(C)C(C)(C)C(C)(C)S	0.387
Nc1cccc2c(N)cccc12	2.39
Oc1ccccc1	1.83
CCCC(=O)c1cc(O)c(O)cc1O	-0.388
O=C(c1ccccc1)c1ccccc1	0.21
O=C(NO)c1ccccc1	0.496

Test: Cellular Toxicity (caspase-3) Hek293 (AID 664);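 further: cells exposed to compound for 16 h at 37 °C before readout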
Settings: HEK293 caspase-3 activation, DMSO = 0%, 100 µM tamoxifen = 100%; series mostly up to 92.2 µM; caspase-3 activation: at the top concentration
Method in brief: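 qHTS, HEK293 (human embryonic kidney), 16 h cpd exposure in complete medium. Caspase-3/7 activation = luminescence increase; normalized to DMSO/100 uM tamoxifen; Hill-fit AC50.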

Compound	caspase-3 activation [%]
Brc1ccccc1-c1ccccc1	2.11
C1=CC2C3C=CC(C3)C2C1 (stereo not drawn)	-0.308
CC(C)C(C)(C)C(C)(C)C(C)(C)S	-0.448
Nc1cccc2c(N)cccc12	0.509
Oc1ccccc1	-3.52
CCCC(=O)c1cc(O)c(O)cc1O	-0.181
O=C(c1ccccc1)c1ccccc1	-1.95
O=C(NO)c1ccccc1	0.613

Test: Cellular Toxicity (caspase-3) N2a (AID 665);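 further: compound exposure lasted 16 h at 37 °C before readout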
Settings: N2a cells, luminescence, normalized: DMSO 0%, 10 µM staurosporine 100%; series mostly up to 92.2 µM; caspase-3 activation: at the top concentration
Method in brief: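 Caspase-3/7 activation, measured as increased luminescence from aminoluciferin release, is quantified in mouse N2a cells exposed to compounds for 16 h. Values are normalized to DMSO and 10 uM staurosporine, with AC50 derived by Hill modelling.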

Compound	caspase-3 activation [%]
Brc1ccccc1-c1ccccc1	-2.99
C1=CC2C3C=CC(C3)C2C1 (stereo not drawn)	-0.67
CC(C)C(C)(C)C(C)(C)C(C)(C)S	-1.8
Nc1cccc2c(N)cccc12	-0.304
Oc1ccccc1	0.0285
CCCC(=O)c1cc(O)c(O)cc1O	-5.12
O=C(c1ccccc1)c1ccccc1	-2.11
O=C(NO)c1ccccc1	-0.251

Test: Cellular Toxicity (caspase-3) NIH 3T3 (AID 666);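 further: caspase signal read after 16 h compound exposure; 0% = DMSO basal and 100% = 100 µM tamoxifen stimulation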
Settings: NIH 3T3 caspase-3 activation, apoptosis/toxicity; series mostly up to 92.2 µM; caspase-3 activation: at the top concentration
Method in brief: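 Cells were plated at 1000 per well and incubated 5 hr at 37°C, then compound was added for 16 hr. Caspase-Glo 3/7 reagent followed for 20 min at room temperature before luminescence was read.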

Compound	caspase-3 activation [%]
Brc1ccccc1-c1ccccc1	-3.62
C1=CC2C3C=CC(C3)C2C1 (stereo not drawn)	-3.41
CC(C)C(C)(C)C(C)(C)C(C)(C)S	-2.06
Nc1cccc2c(N)cccc12	-7.91
Oc1ccccc1	0.258
CCCC(=O)c1cc(O)c(O)cc1O	-13
O=C(c1ccccc1)c1ccccc1	0.434
O=C(NO)c1ccccc1	3

Test: Cellular Toxicity (caspase-3) Renal Proximal Tubule (AID 667);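 further: cells exposed to compound for 16 hours at 37 °C before detection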
Settings: renal proximal tubule cells, primary cells freshly taken from rat, solvent-only wells 0%, staurosporine 100%; series mostly up to 91.7 µM; caspase-3 activation: at the top concentration
Method in brief: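 In qHTS format, rat primary proximal tubule cells seeded at 1000 per well are exposed to compounds for 16 hours at 37 °C. An increase in Caspase-Glo 3/7 luminescence indicates caspase activation.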

Compound	caspase-3 activation [%]
Brc1ccccc1-c1ccccc1	7.04
C1=CC2C3C=CC(C3)C2C1 (stereo not drawn)	-4.56
CC(C)C(C)(C)C(C)(C)C(C)(C)S	0.94
Nc1cccc2c(N)cccc12	-1.12
Oc1ccccc1	1.59
CCCC(=O)c1cc(O)c(O)cc1O	-5.58
O=C(c1ccccc1)c1ccccc1	13.9
O=C(NO)c1ccccc1	-4.67
